Compound activity from PubChem.
RPL19A-GFP yeast = modulators of TOR pathway RPL19A-GFP in S. cerevisiae; S. cerevisiae RPL19A-GFP strain, flow cytometry, 3 h; stronger effect = lower value; percent response vs DMSO, % at 10 µM; 330,000 tested, 0.3% active; AID 2025;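 active = percent response vs DMSO below 50%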;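 also: median channel GFP fluorescence of the barcoded RPL19A-GFP strain; ratio of sample median GFP to plate DMSO average so 100% = DMSO; lower means less RPL19A-GFP as with rapamycin TOR inhibition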
AGP1-GFP MLPCN = modulators of TOR pathway AGP1-GFP in S. cerevisiae; S. cerevisiae AGP1-GFP multiplex flow cytometry, 3 h; GFP as percent of DMSO wells; GFP response vs DMSO, % at 10 µM; 320,000 tested, 0.02% active; AID 2066;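 active = GFP response relative to DMSO above a set limit, near screen average plus 3 SD, cut at about 150% in these data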;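 also: median GFP channel fluorescence of the gated AGP1 strain per well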
CIT2 TOR yeast = alters CIT2-GFP fluorescence in TOR pathway yeast screen | S. cerevisiae CIT2-GFP strain, flow cytometry, 3 h; 100 means same as DMSO wells | GFP response vs DMSO, % at 10 µM | 320,000 tested, 0.065% active | AID 2029;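 active = GFP response relative to DMSO above a set limit, near the screen mean plus 3 SD, cut at about 150% in these data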;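 also: ratio of well median GFP fluorescence to mean of DMSO wells on the plate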
MEP2 TOR yeast = modulators of TOR pathway MEP2-GFP in S. cerevisiae; S. cerevisiae MEP2-GFP strain, flow cytometry GFP, 3 h; 100% = DMSO control level; GFP response vs DMSO, % at 10 µM; 330,000 tested, 0.51% active; AID 2016;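 active = GFP response versus DMSO above a set limit, roughly screen mean plus 3 SD, cut at about 180% in these data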;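 also: median GFP fluorescence of the barcode-gated MEP2-GFP cells per well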
VLA-4 inh = inhibition in a human VLA-4 binding assay. VLA-4 expressing cells, ligand binding flow cytometry. inhibition, % (about 7 µM as worked out from the volumes in the protocol). 330,000 tested, 0.2% active. AID 2557; in the data active = inhibition above about 50%
Target sequence (P13612 whole entry, looked up): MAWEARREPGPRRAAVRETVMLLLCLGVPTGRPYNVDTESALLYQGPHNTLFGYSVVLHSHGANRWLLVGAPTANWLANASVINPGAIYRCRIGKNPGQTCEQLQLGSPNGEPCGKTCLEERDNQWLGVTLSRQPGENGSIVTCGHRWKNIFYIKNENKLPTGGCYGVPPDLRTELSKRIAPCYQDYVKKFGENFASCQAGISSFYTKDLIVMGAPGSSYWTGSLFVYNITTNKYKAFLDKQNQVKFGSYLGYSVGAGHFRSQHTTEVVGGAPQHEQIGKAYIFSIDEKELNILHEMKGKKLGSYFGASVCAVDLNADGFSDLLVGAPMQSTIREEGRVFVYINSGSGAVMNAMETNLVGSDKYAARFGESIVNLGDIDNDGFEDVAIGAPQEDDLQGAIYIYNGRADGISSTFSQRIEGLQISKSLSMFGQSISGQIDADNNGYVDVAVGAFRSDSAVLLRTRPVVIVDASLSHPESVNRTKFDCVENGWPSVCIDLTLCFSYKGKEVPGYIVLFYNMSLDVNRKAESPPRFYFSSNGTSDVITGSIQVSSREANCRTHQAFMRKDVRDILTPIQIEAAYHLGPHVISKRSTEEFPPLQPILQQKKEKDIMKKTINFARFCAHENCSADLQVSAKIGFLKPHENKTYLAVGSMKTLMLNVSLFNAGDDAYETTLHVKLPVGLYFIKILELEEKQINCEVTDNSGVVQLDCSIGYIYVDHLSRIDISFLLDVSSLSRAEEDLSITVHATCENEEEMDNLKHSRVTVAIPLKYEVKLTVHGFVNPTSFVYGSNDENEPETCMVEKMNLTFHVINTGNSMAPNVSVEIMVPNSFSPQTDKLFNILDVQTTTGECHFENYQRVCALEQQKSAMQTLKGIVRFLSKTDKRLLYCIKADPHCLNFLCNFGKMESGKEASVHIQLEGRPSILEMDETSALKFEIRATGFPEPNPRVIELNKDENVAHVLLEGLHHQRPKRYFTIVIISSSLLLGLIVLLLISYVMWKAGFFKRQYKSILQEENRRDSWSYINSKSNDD
LAP4-GFP MLPCN = yeast TOR pathway LAP4-GFP modulation. 320,000 tested, 0.34% active. GFP response vs DMSO, % at 10 µM. S. cerevisiae LAP4-GFP multiplex, flow cytometry GFP, 3 h; median GFP as percent of DMSO wells;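 active = GFP response vs DMSO above a set limit, about the screen mean plus 3 SD, cut at about 150% in these data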
LAP4 cherry2 = second confirmation of modulators of TOR reporter LAP4-GFP in yeast | S. cerevisiae LAP4-GFP strain, flow cytometry GFP, 3 h | AID 2621 | shares compounds with LAP4-GFP MLPCN | 590 tested, 20% active | GFP response vs DMSO, % at 10 µM;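 active = GFP signal as percent of the solvent control above about 150%, meaning raised reporter expression, limit read from the data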;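 also: ratio of well median GFP fluorescence to plate DMSO mean so 100% = DMSO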
MEP2 cherry2 = yeast MEP2-GFP modulation, second cherry pick; shares compounds with LAP4-GFP MLPCN; S. cerevisiae MEP2-GFP strain, flow cytometry GFP, 3 h; GFP response vs DMSO, % at 10 µM; 590 tested, 10% active; AID 2622;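 active = GFP signal above 150% of the solvent control wells, that is a rise of more than half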;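 also: median channel GFP fluorescence of all gated yeast cells per well; ratio of median GFP to plate DMSO average so 100% = DMSO level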
RPL19A-GFP pick2 = reconfirmed modulator of RPL19A-GFP TOR reporter in yeast; shares compounds with LAP4-GFP MLPCN; S. cerevisiae RPL19A-GFP strain, flow cytometry GFP, 3 h; stronger effect = lower value; 100% means same as DMSO wells; GFP response vs DMSO, % at 10 µM; 590 tested, 3% active; AID 2623;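 active = under 65% GFP response relative to DMSO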;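 also: median GFP channel fluorescence per well over the all cells gate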
CIT2 GFP CP2 = reconfirmed modulator of CIT2-GFP TOR reporter in yeast | 590 tested, 8% active | S. cerevisiae CIT2-GFP strain, flow cytometry GFP, 3 h; DMSO control wells read 100% | GFP response vs DMSO, % at 10 µM | shares compounds with LAP4-GFP MLPCN;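 active = GFP response vs DMSO above about 150%, limit read from the data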;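 also: median green fluorescence per well over all gated yeast cells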
AGP1-GFP pick2 = yeast AGP1-GFP TOR reporter modulation, second cherry pick; shares compounds with LAP4-GFP MLPCN; S. cerevisiae AGP1-GFP strain, flow cytometry GFP, 3 h; percent response vs DMSO, % at 10 µM; 590 tested, under 10 active;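 active = over 150 percent of DMSO response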;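 also: median GFP channel fluorescence over all cells without mother daughter split; sample median GFP divided by mean DMSO control so 100% equals DMSO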
s288c autofluor = counter-screen for compound autofluorescence in yeast s288c cells. shares compounds with LAP4-GFP MLPCN. S. cerevisiae s288c, 520 nm autofluorescence, flow cytometry, 3 h; stronger effect = higher value; zero means same as solvent-only cells. fluorescence change (kMESF span) at 33 µM. 610 tested, under 10 active;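 active = fluorescence span over the dose series, or activity score, above about 33, limit read from the data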
Yeast autofl DR = yeast s288c autofluorescence artifact in dose response | 110 tested, under 10 active | fluorescence change (span) at 33 µM | S. cerevisiae s288c parental, compound autofluorescence, flow cytometry, 3 h | shares compounds with LAP4-GFP MLPCN;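 active = fluorescence change span, or the activity score built from it, above 25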
TORC1 bypass gr = wildtype yeast growth loss with TORC1 bypass cells unaffected | shares compounds with LAP4-GFP MLPCN | S. cerevisiae BY4741 spot growth rating, 48-72 h; stronger effect = lower value | growth rating (0-3) at 30 µM | 120 tested, under 10 active;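 active = growth rating at most 1 for wild type yeast while the TORC1 bypass strain still grows fully, rated 3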
Active calls of the source: *; i = inactive; ? = inconclusive; nt = not tested or not shown; + = active, no number; [ ] = dose if it differs, or a comment. Sampled rows, rich in hits. Any-hit rate of the full collection: about 1.1%.

SMILES	RPL19A-GFP yeast	AGP1-GFP MLPCN	CIT2 TOR yeast	MEP2 TOR yeast	VLA-4 inh	LAP4-GFP MLPCN	LAP4 cherry2	MEP2 cherry2	RPL19A-GFP pick2	CIT2 GFP CP2	AGP1-GFP pick2	s288c autofluor	others
CC1=C/C(=N\OS(=O)(=O)c2ccccc2)C(C(C)C)=CC1=O	85.6	74.8	59.8	91.8	7.6	191.1*	172.3*	157.2*	96.1	116.8	75.0	1.11
Nc1nc(NCc2ccccc2)nc(Nc2cccc(F)c2)c1[N+](=O)[O-]	87.7	85.2	92.4	85.7	7.6	82.5	nt	nt	nt	nt	nt	nt	Yeast autofl DR=0.1;TORC1 bypass gr=3
[O-][n+]1cccc2c(Br)cc(Br)c(O)c21	101.0	107.9	117.8	100.3	21.0	163.2*	nt	nt	nt	nt	nt	1.12
CCN(CC)c1ccc(/C=C2/C(=O)c3ccc(C(=O)O)cc3C2=O)cc1	134.1	123.9	231.2*	364.9*	i	298.4*	284.6*	377.3*	119.2	250.3*	109.8	20.9
COc1ccccc1CNc1nc(C)c(C(C)=O)s1	105.5	103.3	91.0	104.1	4.9	88.7	nt	nt	nt	nt	nt	nt
CC(=O)Oc1ccc(N2C(=O)c3cccc4c([N+](=O)[O-])ccc(c34)C2=O)cc1	111.8	91.2	130.2	151.3	13.2	118.9	nt	nt	nt	nt	nt	nt
Cc1cc(=O)oc2cc(OC(C)C(=O)NC3CCCC3)ccc12 (stereo not drawn)	86.0	99.4	102.3	192.6*	2.3	157.0*	nt	nt	nt	nt	nt	nt
CC(=O)c1cc2c(cc1NC(=O)CSc1nc3ccccc3[nH]1)OCO2	102.5	103.8	97.8	103.7	21.0	97.0	nt	nt	nt	nt	nt	nt
COc1ccc(OC)c2sc(N3CCN(C(=O)c4ccc([N+](=O)[O-])s4)CC3)nc12	95.1	85.5	87.7	106.2	-18.2	160.3*	136.3	143.2	97.2	147.4	99.5	nt
Cc1cc(-c2cc(C(=O)NCc3ccccc3)on2)nc(NC2CCCC2)n1	91.9	91.8	80.9	92.6	-24.8	102.7	101.0	106.5	99.4	104.0	96.4	nt
CC(=O)OC[C@]12CC[C@H]3[C@@](C)(CC[C@H]4C(C)(C)CCC[C@]34C)[C@@H]1C[C@H](C1=CC(=O)O[C@@H]1OC(C)=O)O2	95.4	80.2	104.5	103.7	46.5	154.5*	210.4*	172.9*	97.6	172.4*	100.0	4.41
COc1ccc(C(=O)Nc2cccc3c2CCCC3)cc1OC	97.0	95.4	94.8	95.9	20.2	96.1	nt	nt	nt	nt	nt	nt
O=C(NCc1ccco1)C(c1ccccc1)N(CC1CCCO1)C(=O)Cn1nnc2ccccc21 (stereo not drawn)	100.6	100.6	97.5	100.8	7.4	108.3	nt	nt	nt	nt	nt	nt
COc1ccc(-c2c(-c3ccccc3)n(C)c3ccccc23)cc1	104.1	109.3	104.1	102.4	-2.1	104.4	nt	nt	nt	nt	nt	nt
CCCNc1nc(C)cc(-c2cc(C(=O)NC3CCCC3)on2)n1	95.5	84.8	103.0	91.7	26.1	155.7*	105.8	101.5	97.9	90.5	95.7	nt
CC1CC(C)CN(CCCNC(=O)c2ccc3nc(N4CCOCC4)sc3c2)C1 (stereo not drawn)	97.7	101.1	96.4	107.3	5.3	102.4	nt	nt	nt	nt	nt	nt
C#CCOCCOCCOCCNc1nc(N2CCN(C(=O)CCCCCCCCCCNC(=O)Cn3cc(C[C@@H](C)O)nn3)CC2)nc(N2CCN(C(=O)CCCCCCCCCCNC(=O)[C@H](CCCN=C(N)N)n3cc(C[C@@H](C)CC)nn3)CC2)n1	76.9	93.4	77.5	90.5	24.3	183.4*	102.9	134.8	93.5	95.0	108.1	nt
CCC(CO)Oc1cc(NC(=O)Cc2ccccc2)c2ncn(C(C)C)c2c1 (stereo not drawn)	97.2	97.9	94.6	91.2	15.2	85.9	nt	nt	nt	nt	nt	nt
COc1ccc(S(=O)(=O)/N=C2/C=CC(=O)C(C)=C2C)cc1	94.3	96.7	92.5	93.8	6.3	93.1	nt	nt	nt	nt	nt	nt
O=C1c2cccc3c([N+](=O)[O-])ccc(c23)C(=O)N1c1ccccn1	115.3	82.8	191.4*	301.2*	-276.1	193.0*	193.3*	324.5*	121.7	195.6*	114.2	13.1
O=C(Nc1nnc(-c2ccc(F)cc2)o1)c1cccc([N+](=O)[O-])c1	98.1	102.7	99.2	111.5	-1.8	163.6*	nt	nt	nt	nt	nt	0.2
CCOc1ccc(C2/C(=C(/O)c3ccc4c(c3)CC(C)O4)C(=O)C(=O)N2CCCn2ccnc2)cc1OCC (stereo not drawn)	100.3	101.7	101.5	101.9	-0.1	90.8	nt	nt	nt	nt	nt	nt
Cc1nnc(SCC(=O)Nc2sc3c(c2C(N)=O)CCC(C)C3)[nH]c1=O (stereo not drawn)	94.3	100.6	98.2	94.2	-11.3	93.5	nt	nt	nt	nt	nt	nt
CC1(C)CCC[C@]2(C)[C@H]3CC(=O)O[C@]3(C)CC[C@@H]12	106.2	97.0	96.1	113.3	-140.9	92.0	nt	nt	nt	nt	nt	nt
Nc1nc(NC2CCCCC2)nc(Nc2cccc(F)c2)c1[N+](=O)[O-]	nt	nt	nt	nt	nt	nt	nt	nt	nt	nt	nt	nt	Yeast autofl DR=0.11;TORC1 bypass gr=3
CC1CCN(C(=O)C(=O)c2cn(CC(=O)N3CCCC3)c3ccccc23)CC1	95.5	103.7	159.4*	114.4	10.0	100.9	99.2	101.3	98.5	109.9	96.7	nt
Oc1c(Br)cc(Br)cc1/C=N/c1nccs1	82.7	58.8	73.3	88.2	14.0	194.1*	132.3	122.3	75.1	107.1	93.3	nt
CCC(C)n1c(-c2cccs2)nc2nc3ccccc3nc21 (stereo not drawn)	44.1*[may fluoresce violet]	?	?	428.6*[may fluoresce violet]	12.7	82.6	nt	nt	nt	nt	nt	nt
COc1ccc(N(C(=O)c2cccnc2)S(=O)(=O)c2cc(OC)ccc2OC)cc1	105.2	104.1	102.9	95.5	-0.1	94.1	nt	nt	nt	nt	nt	nt
CC(=O)N1CCOc2ccc(S(=O)(=O)NCCc3cccc(C)c3)cc21	98.3	99.5	105.2	94.8	-14.0	103.0	nt	nt	nt	nt	nt	nt
